Measured values taken from PubChem BioAssay.
Unmarked numbers belong to inactive results.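 The calls were made as follows: active = Her2 level under about 52% in both replicate screens, with viability over 70% of control (limit read from the data); inconclusive = Her2 under the limit in one screen only, or viability under 70%; inactive = Her2 level above the set limit.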

These compounds were tested against Receptor tyrosine-protein kinase erbB-2 (Homo sapiens) (UniProt P04626) (assay: reducers of endogenous Her2 protein level, primary screen, SKBR3 breast tumor cells, AlphaScreen, ATP viability (AID 461;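 also: lower value means less Her2 protein in the cells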)). Details: 18-24 h, at 10 µM, hits give low values.
Chain of Receptor tyrosine-protein kinase erbB-2 (Homo sapiens) (P04626 whole entry, looked up): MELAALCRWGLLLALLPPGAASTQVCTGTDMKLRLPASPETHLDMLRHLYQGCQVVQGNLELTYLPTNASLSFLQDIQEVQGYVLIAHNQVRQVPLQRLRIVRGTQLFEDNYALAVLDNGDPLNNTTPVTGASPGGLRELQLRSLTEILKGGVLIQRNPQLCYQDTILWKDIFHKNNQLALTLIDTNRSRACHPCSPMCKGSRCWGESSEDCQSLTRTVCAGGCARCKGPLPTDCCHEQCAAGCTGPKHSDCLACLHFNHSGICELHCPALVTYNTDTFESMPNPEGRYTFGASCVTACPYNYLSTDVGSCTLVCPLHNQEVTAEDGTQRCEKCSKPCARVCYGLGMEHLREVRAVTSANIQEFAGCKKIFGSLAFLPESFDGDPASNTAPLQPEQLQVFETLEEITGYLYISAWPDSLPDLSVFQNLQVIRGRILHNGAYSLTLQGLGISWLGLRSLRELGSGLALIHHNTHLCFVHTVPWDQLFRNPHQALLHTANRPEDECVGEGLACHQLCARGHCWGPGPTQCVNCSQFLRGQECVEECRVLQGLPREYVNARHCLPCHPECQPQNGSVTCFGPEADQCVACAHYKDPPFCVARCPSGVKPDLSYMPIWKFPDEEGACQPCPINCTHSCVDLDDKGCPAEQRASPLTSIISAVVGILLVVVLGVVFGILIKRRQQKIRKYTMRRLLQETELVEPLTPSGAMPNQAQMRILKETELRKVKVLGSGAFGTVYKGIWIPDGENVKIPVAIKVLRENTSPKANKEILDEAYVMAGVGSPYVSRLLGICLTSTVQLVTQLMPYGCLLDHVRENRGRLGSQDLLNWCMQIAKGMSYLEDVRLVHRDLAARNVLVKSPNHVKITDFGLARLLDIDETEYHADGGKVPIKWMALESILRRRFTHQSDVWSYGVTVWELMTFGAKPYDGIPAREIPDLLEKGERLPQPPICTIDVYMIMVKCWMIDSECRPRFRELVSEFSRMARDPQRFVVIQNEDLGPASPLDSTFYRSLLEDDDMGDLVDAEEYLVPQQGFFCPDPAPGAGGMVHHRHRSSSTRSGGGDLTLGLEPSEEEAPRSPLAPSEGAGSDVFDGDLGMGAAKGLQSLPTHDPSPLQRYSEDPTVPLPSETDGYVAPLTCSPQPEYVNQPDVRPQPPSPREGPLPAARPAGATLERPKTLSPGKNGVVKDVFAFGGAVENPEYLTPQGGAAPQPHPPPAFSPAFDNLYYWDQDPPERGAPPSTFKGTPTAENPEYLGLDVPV
`Cn1c(=O)[nH]c(=O)c2c1nc(N1CCNCC1)n2CCOc1ccccc1` showed a Her2 level of 108%.
In the case of `CCOC(=O)c1cc2n(n1)C(C(F)(F)C(F)(F)F)CC(C)N2` (stereo not given), the Her2 level is reported as 93.5%.
In the case of `Cc1ccccc1-n1c(=O)c2ccccc2n2nnnc12`, the Her2 level is reported as 112%.
Compound `Cc1cccc(N2C(=O)CC(N3CCN(C(=O)c4ccccc4)CC3)C2=O)c1` (stereo not given) has a Her2 level of 104%.
With `CC(C)Cn1c(=O)c(C2=NS(=O)(=O)c3ccccc3N2)c(O)c2ccccc21` the Her2 level was 86.5%.
With `c1ccc(CNc2ncnc3ccccc23)cc1` the Her2 level was 87%.
In the case of `O=S1(=O)N=C(Nc2nc3c(s2)CCCC3)c2ccccc21`, the Her2 level is reported as 112%.
For `CCCn1c2ccccc2c2nnc(SCC(=O)Nc3ncccn3)nc21`, the Her2 level was 75.5%.
In the case of `COc1cc(OC)cc(C(=O)N2c3ccc(F)cc3CCC2C)c1` (stereo not given), the Her2 level is reported as 89%.
`CCOC(=O)C(CCc1nnc(N)s1)C(=O)OCC` gave a Her2 level of 89%.
`CCOC(=O)N1CCN(c2c(NCCCOC(C)C)c(=O)c2=O)CC1` showed a Her2 level of 90%.
In the case of `CN(C)S(=O)(=O)Nc1ccc(Br)cc1F`, the Her2 level is reported as 82.5%.
In the case of `CC(=O)Nc1c(C(=O)C2CC2)oc2ccccc12`, the Her2 level is reported as 124%.
In the case of `O=C(COC(=O)c1cc(-c2ccco2)nc2ccccc12)NCc1ccc2c(c1)OCO2`, the Her2 level is reported as 93%.
Compound `CCC(=O)c1ccc(OCCN2CCOCC2)cc1` has a Her2 level of 91.5%.
With `Cc1cc(=O)oc2cc(OCC(=O)OCc3nnc(-c4ccccc4)o3)ccc12` the Her2 level was 92.5%.
Compound `Nn1c(SCC(=O)NC2CCCCC2)nnc1C1CC1` has a Her2 level of 111%.
With `CCN(C(=O)Cc1c(C(=O)O)[nH]c2ccccc12)c1cc(OC)ccc1OC` the Her2 level was 84%.
`O=C(NCc1ccco1)c1cnc2n(c1=O)CCS2` was tested, and the Her2 level was 94.5%.
For `O=C1CN(C(=O)COC(=O)c2ccccc2NC(=O)c2ccco2)c2ccccc2N1`, the Her2 level was 106%.
Compound `CC(=O)Nc1ccc(S(=O)(=O)n2nc(C)cc2C)cc1` has a Her2 level of 106%.
For `CCOC(=O)CSc1nnc(Cn2nnc(-c3ccccc3)n2)n1CC`, the Her2 level was 84%.
`O=C(Nc1ccccc1C(=O)N1CCCCCC1)c1cccc(S(=O)(=O)N2CCOCC2)c1` showed a Her2 level of 96%.
`Cc1ccc(-c2cc(C(=O)NCc3ccc4c(c3)OCO4)no2)cc1` gave a Her2 level of 77%.
`CCOC(=O)c1cc(C)sc1N1C(=O)C2C3C=CC(C3)C2C1=O` (stereo not given) showed a Her2 level of 94.5%.
Compound `Cc1ccc(-c2nc(CS(=O)CC(=O)NCCN(CC(C)C)CC(C)C)c(C)o2)cc1` (stereo not given) has a Her2 level of 84.5%.
In the case of `CCN(CC)S(=O)(=O)N1CCC(C(=O)NC2CCCc3ccccc32)CC1` (stereo not given), the Her2 level is reported as 118%.
In the case of `COc1ccc(OC)c(Nc2cc(-c3ccccc3)nc(N)n2)c1`, the Her2 level is reported as 69%.
Compound `O=c1ccc(S(=O)(=O)N2CCC(Cc3ccccc3)CC2)c[nH]1` has a Her2 level of 80.5%.
`CN(C)S(=O)(=O)c1ccc(Oc2ccc(S(=O)(=O)N(C)C)cc2)cc1` was tested, and the Her2 level was 96.5%.
In the case of `COc1ccc2c(c1OC)C(=O)OC2C1c2c(cc3c(c2OC)OCO3)CCN1C` (stereo not given), the Her2 level is reported as 90.5%.
Compound `c1ccc(-c2cn3c4c(sc3n2)CCCC4)cc1` has a Her2 level of 76%.
For `Oc1ccc2[nH]cnc2c1CN1CCCCC1`, the Her2 level was 110%.
`CCCCOc1cc(=O)[nH]c(=O)[nH]1` was tested, and the Her2 level was 99%.
`COc1cc(-c2nn3c(-c4cccnc4)nnc3s2)cc(OC)c1OC` showed a Her2 level of 98.5%.
`CCS(=O)(=O)Nc1ccc(C(=O)CC2(O)C(=O)Nc3ccccc32)cc1` (stereo not given) showed a Her2 level of 91%.
`Cn1c(=O)c2[nH]c(NCC3CCCO3)nc2n(-c2ccccc2)c1=O` (stereo not given) gave a Her2 level of 81%.
With `Cc1cccc(OCCCC(=O)O)c1` the Her2 level was 102%.
With `Cc1cccc2cc(CN(CC3CCCO3)C(=O)c3cnccn3)c(=O)[nH]c12` (stereo not given) the Her2 level was 105%.
`COCCCNC(=O)C(Cc1ccccc1)NS(=O)(=O)c1ccc2c(c1)c(=O)n(C)c(=O)n2C` (stereo not given) gave a Her2 level of 95.5%.
